Measurements reported in ChEMBL document CHEMBL4513139, “CO-ADD screening of University of Strathclyde (UK) compounds”.
Screen size: about 21,000 compounds; fewer than 10 showed an effect of 50% or more. These entries were drawn from the full list. Measured potencies and affinities stand elsewhere.

Tested on: Acinetobacter baumannii
Settings: Concentration 32 ug.mL-1; ASSAY_TEST Inhibition of Bacterial Growth; detection method Absorption (OD600); MEDIA CAMHB; plate type 384well; NBS; CORNING #3640; time 18 hr

Row | Compound | Inhibition [%]
1 | Cn1cc(NC(=O)c2cc(NC(=O)c3ccc(/C=C/c4cccc(F)c4)cc3)cn2C)cc1C(=O)NCCN1CCOCC1.O=C(O)C(F)(F)F | 5.74
